Experimental data: the supplement of paper PMC12067093, “Discovery and optimisation of a covalent ligand for TRIM25 and its application to targeted protein ubiquitination” (Chemical Science, 2025)
Of roughly 21,000 targets only a part is listed; those with the largest changes were picked by preference.

Compound: CC1Cc2ccccc2N1C(=O)C1CCCN(C1)C(=O)CCl (mixture of isomers) [TRIM25 ligand 11 (diastereomer mixture)]
Experiment: probe-labelled cysteine peptide fold change vs DMSO (competition) (log2 fold change); higher = less target engagement (more negative = stronger competition)
Details: THP-1, incubation time: 4 h
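Also: competitive chemoproteomic profiling in live THP-1 cells with an iodoacetamide desthiobiotin (IA-DTB) probe, comparing probe-labelled peptide intensities in compound-treated cells against DMSO-treated controls.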

Target	probe-labelled cysteine peptide fold change (10 µM)	probe-labelled cysteine peptide fold change (50 µM)
MRC2_Q9UBG0_213_EDGHLWCATTQDYGKDER (UniProt Q9UBG0)	-0.0873	-0.0151
NANS_Q9NR45_19_WVGGQHPCFIIAEIGQNHQGDLDVAK (UniProt Q9NR45)	0.0689	0.0782
MAP10_Q9P2G4_605_TVDCSK (UniProt Q9P2G4)	-0.174	-0.0642
MED14_O60244_1433_QGECTIFAAVR (UniProt O60244)	0.177	0.249
MED14_O60244_635_AGEMCAFNK (UniProt O60244)	-0.0268	-0.0566
MYH9_P35579_671_CIIPNHEKK (UniProt P35579)	-0.608	-0.373
NAA10_P41227_17+21_NARPEDLMNMQHCNLLCLPENYQMK (UniProt P41227)	-0.0777	-0.156
MCM5_P33992_221_CVDFQTLK (UniProt P33992)	-0.0141	0.0951
MED1_Q15648_302_WTPSFSSITSANSVDLPACFFLK (UniProt Q15648)	-0.00458	0.123
MACF1_Q9UPN3_3619_QQNTCHQQLEDLCSWVGQAER (UniProt Q9UPN3)	-0.474	0.118
MRTO4_Q9UKD2_176_RGVVTLLSDYEVCK (UniProt Q9UKD2)	0.091	-0.0317
MDN1_Q9NU22_1400_TTICQVFAALANQK (UniProt Q9NU22)	0.156	0.0599
MDN1_Q9NU22_4604_HLFFSQSCSLLVR (UniProt Q9NU22)	0.142	0.423
MRPS24_Q96EL2_103_FMWGTFPGCLADQLVLK (UniProt Q96EL2)	0.183	0.203
NCAPG_Q9BPX3_177_DDECPVVNAYATLIENDSNPEVR (UniProt Q9BPX3)	-0.316	-0.473
NAPA_P54920_84_HDAATCFVDAGNAFK (UniProt P54920)	0.0886	0.00981
MYO9B_Q13459_152_QQADFDDLCNLPELTEGNLLK (UniProt Q13459)	-0.135	-0.0276
MSTO1_Q9BUK6_232_LHFYVEECDYLQGFQILCDLHDGFSGVGAK (UniProt Q9BUK6)	0.183	-0.0331
MLST8_Q9BVC4_107_WMYTGGEDCTAR (UniProt Q9BVC4)	0.0109	-0.0842
MFN1_Q8IWA4_513_LCSDFQEDIVFR (UniProt Q8IWA4)	0.257	0.355
MED15_Q96RN5_618_QQYLCQPLLDAVLANIR (UniProt Q96RN5)	-0.00606	0.36

Target	probe-labelled cysteine peptide fold change (10 µM)	probe-labelled cysteine peptide fold change (50 µM)
MELTF_P08582_603_SEDYELLCPNGAR (UniProt P08582)	0.0149	0.0229
NBAS_A2RRP1_1634_QLHCYNER (UniProt A2RRP1)	0.000992	-0.0554
LYAR_Q9NX58_6+9_VFFTCNACGESVKK (UniProt Q9NX58)	-0.135	-0.2
MRPL45_Q9BRJ2_151_DIFIEAHLCLNNSDHDR (UniProt Q9BRJ2)	-0.648	-0.159
MTMR1_Q13613_438_TSVVVHCSDGWDR (UniProt Q13613)	0.559	-0.0364
MTF2_Q9Y483_133_CGQGYHQLCHTPHIDSSVIDSDEK (UniProt Q9Y483)	0.12	0.228
MTREX_P42285_983_LEIDEETYLSSFKPHLMDVVYTWATGATFAHICK (UniProt P42285)	0.115	-0.0469
MTMR3_Q13615_81_ESLVNVPLQLIESVECR (UniProt Q13615)	0.553	-0.00809
NCAPD3_P42695_143_CIQTLK (UniProt P42695)	0.0922	0.12
MECP2_P51608_429_GGSLESDGCPKEPAK (UniProt P51608)	-0.274	-0.613
MAP4K2_Q12851_302_ASDPHLGTPSPEDCELETYDMFPDTIHSR (UniProt Q12851)	-0.0289	-0.161
MED7_O43513_223_DAALCVLIDEMNERP (UniProt O43513)	0.0565	-0.131
METTL13_Q8N6R0_226_FRPVPGSALQIFELCAQEQR (UniProt Q8N6R0)	0.025	-0.292
LUC7L3_O95232_58_SDLGPCEK (UniProt O95232)	-0.0397	-0.155
MTA2_O94776_106_CSVTLLNETDILSQYLEK (UniProt O94776)	0.0256	0.178
NCAPD3_P42695_361_ILLQHICAK (UniProt P42695)	-0.145	0.173
MOCS3_O95396_193_YLVNDACVLAGRPLVSASALR (UniProt O95396)	-0.0913	-0.0185
MT1E_P04732_50_CAQGCVCK<|>MT1F_P04733_50_CAQGCVCK<|>MT1B_P07438_50_CAQGCVCK<|>MT1L_Q93083_50_CAQGCVCK (UniProt Q93083+P07438+P04733+P04732)	-0.000901	0.116
MTM1_Q13496_242_CSQPLVGMSGKR (UniProt Q13496)	-0.862	-0.255
MCU_Q8NE86_97_CQFTLKPISDSVGVFLR (UniProt Q8NE86)	-0.212	-0.196
MPG_P29372_56_AGQPHSSSDAAQAPAEQPHSSSDAAQAPCPR (UniProt P29372)	0.193	-0.822
